Compounds without any hit were thinned out: in the full panel of roughly 83,000, 20% have a hit.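 How to read the values: 0–100, growth inhibition (40 = 60% inhibited); 0, no net growth; -100 to 0, cell death (-40 = 40% of starting cells died; -100 = all dead).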 Calls of active or inactive are those of the source. How the source made its calls: active means growth percent below 10; inactive means the rest.
Legend:
Assay in all cases: NCI-60 one-dose screen, 48 h (100 = growth as untreated, 0 = no growth, -100 = all killed)
Settings in all cases: 10 µM unless noted
NCI-H23 lung = test system: NCI-H23 lung
NCI-H226 lung = test system: NCI-H226 lung
NCI-H322M lung = test system: NCI-H322M lung
HOP-62 NSCLC = test system: HOP-62 NSCLC
NCI-H460 lung = test system: NCI-H460 lung
HOP-92 NSCLC = test system: HOP-92 NSCLC
NCI-H522 lung = test system: NCI-H522 lung
A549/ATCC NSCLC = test system: A549/ATCC NSCLC
786-0 renal = test system: 786-0 renal
COLO 205 colon = test system: COLO 205 colon

Measured: growth

O=C1CSC(c2c(F)cccc2Cl)N1NC(=O)C(O)(c1ccccc1)c1ccccc1 (stereo not drawn)
inactive: NCI-H23 lung 98.7% | NCI-H226 lung 95.3% | NCI-H322M lung 102% | HOP-62 NSCLC 86.8% | NCI-H460 lung 113% | HOP-92 NSCLC 86.3% | NCI-H522 lung 88.4% | A549/ATCC NSCLC 96.2% | 786-0 renal 97% | COLO 205 colon 104%

Cn1cnc2c(F)c(Nc3ccc(Br)cc3Cl)c(C(=O)NOCCO)cc21
active: HOP-92 NSCLC -0.548% | COLO 205 colon -3.79%
inactive: NCI-H23 lung 25.7% | NCI-H226 lung 55.3% | NCI-H322M lung 11.2% | HOP-62 NSCLC 28.6% | NCI-H460 lung 60.2% | NCI-H522 lung 44.4% | A549/ATCC NSCLC 35.8% | 786-0 renal 71.1%

COc1cc(NCCN(CC(C)C)CC(C)C)c2ncc(C)cc2c1
inactive: NCI-H23 lung 42% | NCI-H226 lung 90.5% | NCI-H322M lung 82.9% | HOP-62 NSCLC 51.5% | NCI-H460 lung 60.4% | HOP-92 NSCLC 132% | NCI-H522 lung 73.2% | A549/ATCC NSCLC 31.7% | 786-0 renal 91.3% | COLO 205 colon 49.6%

Cc1cc(O)cc(-c2c(-c3ccnc(-c4cccnc4)c3)cnn2C)c1
inactive: NCI-H23 lung 93.6% | NCI-H226 lung 69.5% | NCI-H322M lung 66.6% | HOP-62 NSCLC 67.2% | NCI-H460 lung 67.4% | HOP-92 NSCLC 42.7% | NCI-H522 lung 46.9% | A549/ATCC NSCLC 78.1% | 786-0 renal 67.7% | COLO 205 colon 84.6%

CC(=O)C1CC(C)CCC1C(C)C (stereo not drawn)
inactive: NCI-H23 lung 78.7% | NCI-H226 lung 105% | NCI-H322M lung 102% | HOP-62 NSCLC 107% | NCI-H460 lung 98.4% | HOP-92 NSCLC 47.4% | NCI-H522 lung 82.8% | A549/ATCC NSCLC 106% | 786-0 renal 105% | COLO 205 colon 122%

CN1CCN(CC(=O)Nc2ccc(-c3nc4ccccc4s3)cc2)CC1
inactive: NCI-H23 lung 82.2% | NCI-H226 lung 96.2% | NCI-H322M lung 77.9% | HOP-62 NSCLC 87.3% | NCI-H460 lung 84.7% | HOP-92 NSCLC 35.7% | NCI-H522 lung 58.9% | A549/ATCC NSCLC 88.6% | 786-0 renal 78.7% | COLO 205 colon 39.7%

COc1cc2c(Nc3ccc(Br)cc3F)ncnc2cc1OCC1CCN(C)CC1
active: NCI-H322M lung 6.72% | HOP-92 NSCLC -12.9% | NCI-H522 lung -31.3% | COLO 205 colon -13.9%
inactive: NCI-H23 lung 52.5% | NCI-H226 lung 57.5% | HOP-62 NSCLC 19.5% | NCI-H460 lung 39.9% | A549/ATCC NSCLC 22.9% | 786-0 renal 15.3%

C=CC(=O)Nc1cccc(Oc2nc(Nc3ccc(N4CCN(C)CC4)cc3)nc3ccsc23)c1
inactive: NCI-H23 lung 32.2%
active: NCI-H226 lung -2.55% | NCI-H322M lung 4.69% | HOP-62 NSCLC -62% | NCI-H460 lung -59.8% | HOP-92 NSCLC -70.8% | NCI-H522 lung -77.1% | A549/ATCC NSCLC -74.1% | 786-0 renal -84% | COLO 205 colon -83.3%

O=c1[nH]c(N2CCOCC2)nc2scc(-c3ccccc3)c12
inactive: NCI-H23 lung 87.2% | NCI-H226 lung 97.2% | NCI-H322M lung 95% | HOP-62 NSCLC 91.3% | NCI-H460 lung 110% | HOP-92 NSCLC 79.7% | NCI-H522 lung 77% | A549/ATCC NSCLC 86.8% | 786-0 renal 95.2% | COLO 205 colon 101%

CC(C)C1CCC(C)C(C2(C#N)C(N)=NC(N)=C2C#N)C1=O (stereo not drawn)
inactive: NCI-H23 lung 92.3% | NCI-H226 lung 100% | NCI-H322M lung 98.8% | HOP-62 NSCLC 104% | NCI-H460 lung 105% | HOP-92 NSCLC 88.9% | NCI-H522 lung 89.4% | A549/ATCC NSCLC 105% | 786-0 renal 106% | COLO 205 colon 100%

COc1cc2c(cc1OCCCCCN1CCN(c3ncnc4ccccc34)CC1)N=CC1CCCN1C2=O (stereo not drawn)
active: NCI-H23 lung 3.3% | NCI-H226 lung -58.2% | NCI-H322M lung -0.115% | HOP-62 NSCLC -22.4% | NCI-H460 lung 5.35% | HOP-92 NSCLC -63.8% | NCI-H522 lung -55.4% | A549/ATCC NSCLC 1.13% | 786-0 renal -9.08% | COLO 205 colon -46.1%

O=C(Nc1cccc([N+](=O)[O-])c1)c1ccc(Cl)c(Cl)c1
active: HOP-62 NSCLC 7.13%
inactive: NCI-H23 lung 59.3% | NCI-H226 lung 43.3% | NCI-H322M lung 69.7% | NCI-H460 lung 77.6% | HOP-92 NSCLC 51.6% | NCI-H522 lung 60% | A549/ATCC NSCLC 68.3% | 786-0 renal 67.4% | COLO 205 colon 89.7%

Cc1cc(C2(c3ccc(O)c(C)c3)OS(=O)(=O)c3ccccc32)ccc1O
inactive: NCI-H23 lung 101% | NCI-H226 lung 97.9% | NCI-H322M lung 103% | HOP-62 NSCLC 107% | NCI-H460 lung 103% | NCI-H522 lung 115% | A549/ATCC NSCLC 101% | 786-0 renal 112% | COLO 205 colon 96.3%

NC(=O)N1N=C(c2ccc(Cl)cc2)CC1c1cn(-c2ccccc2)nc1-c1ccc(Cl)cc1 (stereo not drawn)
inactive: NCI-H23 lung 56.5% | NCI-H226 lung 30.1% | NCI-H322M lung 63.1% | HOP-62 NSCLC 37.8% | NCI-H460 lung 41.9% | NCI-H522 lung 56.9% | A549/ATCC NSCLC 41.3% | COLO 205 colon 81.9%
active: 786-0 renal -7.43%
